Measured values: PubChem BioAssay AID1233 (SRMLSC, 2008)
Measured potencies and affinities stand elsewhere. Calls of active or inactive are those of the source.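 The calls were made as follows: active = a dose-response curve fit returns a half-maximal inhibitory concentration, extrapolated values included; inactive = the fit returns no such concentration.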

Each molecule was assayed against HMG-CoA reductase [Enterococcus faecalis] (UniProt Q9FD70) (assay: class II HMG-CoA reductase inhibition potency – biochemical, Enterococcus faecalis, confirmation (AID 1233)). Conditions: purified E. faecalis HMGR, NADPH absorbance 340 nm kinetics; series mostly up to 100 µM.

outcome, inactive:
COc1ccc(CCNC(=O)CCNC(=O)c2ccc(Cl)cc2)cc1OC
O=C(CCc1nc2ccccc2c(=O)[nH]1)N1CCN(C/C=C/c2ccccc2)CC1
S=C(NCCc1ccccc1)N1CCN(Cc2ccccc2)CC1
O=C(O)CCC(=O)NC(c1ccccc1)c1ccccc1
O=C(COC(=O)c1ccncc1)Nc1ccccc1
COc1ccc(CCNC2=CC(=O)N(c3ccc(F)cc3)C2=O)cc1
Cc1ccc(C(=O)O)cc1S(=O)(=O)N1CCC(C(=O)O)CC1
CO/N=C/c1ccc(N2CCCC2)c([N+](=O)[O-])c1
CCCCCCNC(=O)C(=O)NCCc1ccc(Cl)cc1
CC(=O)c1ccc(N2CCN(C(=O)Cc3n[nH]c(=O)c4ccccc34)CC2)cc1
O=C(N/N=C/c1ccc(OC(F)F)cc1OC(F)F)c1cccc(S(=O)(=O)N2CCOCC2)c1
Cc1cc(C=O)c2c(c1)C=CC1(Oc3ccccc3C(=O)N1C)O2 (configuration not stated)
Cc1ccc2nsnc2c1N
O=C(COc1ccccc1C(=O)N/N=C\c1ccc(O)c(O)c1)N/N=C/c1ccc(O)c(O)c1
Cc1ccc(NC(=S)NC(=O)CC2CC(C)(C)OC2=O)cc1 (configuration not stated)
COc1cc2c(cc1OC)C(C(=O)Nc1ccc3c(c1)OCCO3)C(c1cccnc1)N(C)C2=O (configuration not stated)
O=C(O)CCC(=O)NNC(=O)c1ccc(Br)cc1
COc1ccc(C/C(C)=N/NS(=O)(=O)c2ccc(Br)cc2)cc1
CC[n+]1c(C)n(-c2ccccc2)c2ccc(C(=O)OC)cc21
C=CCNC(=O)C(=O)NN=C1CCN(C)CC1
O=C(Nc1ccc2c(c1)OCO2)c1ccc(COc2ccc3c(c2)CCC3)o1
Cc1c(CN2CCc3c([nH]c4ccccc34)C2C2CCCCC2)cnn1C (configuration not stated)
COc1ccc(Cc2noc(-c3ccccc3)n2)cc1OC
COc1ccccc1NC(=S)N1CCCc2ccccc21
COc1ccc2ccc(=O)oc2c1
CCOc1cc(/C=N\NC(=O)OC(C)(C)C)ccc1OC(=O)c1ccco1
Cc1nnc(SCc2c(Cl)cccc2Cl)n(N)c1=O
CCCCOc1ccccc1NC(=O)CC1SC(=NCC)N(CC)C1=O (configuration not stated)
Cc1cc(Cl)ccc1Oc1nccc(N(C)C)c1C#N
O=C(CSc1nc2ccccc2n1CCc1ccccc1)N1CCOCC1
CN(C)C(=O)CSc1n[nH]c(=O)[nH]c1=O
COc1ccc(C)cc1NC(=O)COC(=O)C1CCN(C(=O)c2ccc(Cl)cc2)CC1
O=C(COC(=O)CNC(=O)c1ccccc1F)Nc1ccc2c(c1)OCCO2
Cn1nccc1C(=O)N1CCc2ccccc21
CCN1CCN(CCC(=O)Nc2ccc3c(c2)OCO3)CC1
O=C(O)c1cc(N/N=C/C(Cl)=C/c2ccccc2)ccc1Cl
CCn1c(SCC(=O)N/N=C/c2ccc(C)o2)nnc1-c1ccccc1
